According to PubChem BioAssay AID1347417 (National Center for Advancing Translational Sciences (NCATS), 2020):
Among all 120,000 compounds or so, about 5,300 (4.4%) were called active. Roughly 22% stayed inconclusive and do not appear here. The sample holds actives, similar compounds and a random draw of the others, so the mix is not that of the screen. Values without a mark were called inactive. The call rests on the fitted dose curve; in most records, active means well fitted inhibition curve with a large enough effect; inconclusive means small, poorly fitted or top-dose-only effect; inactive means no such curve, though single readings can be large or run the other way.

Assay: qHTS Primary assay for Inhibitors of Plasmodium falciparum Dd2 growth in vitro; further: nearly all actives have a fitted effect of over 65% in size;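 on activity, negative = inhibition: plate controls were DMSO vehicle for no effect and reference drug for full effect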
Conditions: P. falciparum Dd2 growth, SYBR Green, 72 h; series mostly up to 28.9 µM; activity, negative = inhibition: at the top concentration
How it was run: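 Infected erythrocytes (Dd2, 0.3% parasitemia, 2.5% hematocrit final) are added to compound in RPMI-1640/Albumax II medium, grown 72 h at 37C in low oxygen, then lysed with saponin/Triton-X containing SYBR Green and read by fluorescence.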
Potency means the concentration at half of the fitted maximal effect.

Row | Structure (SMILES) | activity, negative = inhibition | Potency | outcome
1 | CCc1noc(-c2nnn3c2COC(c2ccc(OC)cc2)C3)n1 (centres undefined) | – | – | inactive
2 | CC1=C[C@@H](CNS(C)(=O)=O)[C@H](C(C)C)C[C@H]1Cc1nc2ccccc2[nH]1 | -20.9% [at 44.1 µM] | – | –
3 | COCC1CN(C(C)=O)CC12CCN(Cc1ccccc1OC)CC2 (centres undefined) | 15% | – | –
4 | CCC[S+](=O)([O-])NC1CCN(C(=O)N2CC3CC(C2)[C@H]2CCCC(=O)N2C3)CC1 (some centres undefined) | -12.6% | – | –
5 | COc1ccccc1CN1CC[C@H](CNC(C)=O)[C@H](N(C)C)C1 | -2.3% | – | –
6 | CCN1c2cc(C(=O)Nc3ccc(SC)cc3)ccc2C(=O)N2CCCCCC21 (centres undefined) | -3.15% | – | –
7 | CN1c2cc(C(=O)Nc3ccc(F)c(F)c3)ccc2C(=O)N2CCCCCC21 (centres undefined) | -20.7% | – | –
8 | CCOc1ccc(-c2cc3nc(C4CCN(C(=O)OC(C)(C)C)CC4)c(C(=O)Nc4cccc(CC)c4)cn3n2)cc1 | – | 7.94 µM (active) | –
9 | C[C@@H]1CN(C(=O)c2ccsc2)C[C@H]1c1nc(-c2ccncc2)no1 | 11.8% | – | –
10 | CCN(CCCNC(=O)c1nnn2cc(-c3ccccc3)[nH]c(=O)c12)c1ccccc1 | – | 8.91 µM (active) | –
11 | Cc1nn2c(c1-c1ccccc1Oc1ccccc1)N(C(=O)C(C)C)CCC2 | – | 10 µM (active) | –
12 | O=C(CC1CCCC1)N1CCOc2ccc(CN3CCc4ccccc4C3)cc2C1 | – | 5.01 µM (active) | –
13 | Cc1c(C(=O)N(C)C)sc2c1c(=O)n(-c1ccc(F)cc1)c(=O)n2CC(=O)N(C)c1ccccc1 | 62.2% | – | –
14 | O=C1Nc2ccc(Br)cc2C(=O)N2CCN(C(=O)C3CCCCC3)C[C@H]12 | 2.95% [at 44.1 µM] | – | –
15 | O=C(c1ccccn1)N1CCC2(CC1)C(=O)Nc1ccccc12 | 90.5% | – | –
16 | CSc1ccc(C2c3c(oc4ccccc4c3=O)C(=O)N2CCCN2CCOCC2)cc1 (centres undefined) | -11% | – | –
17 | O=C(N[C@@H]1CCC[C@@H]1C(=O)N1CCN(c2ccccc2F)CC1)c1ccncc1 | -23.6% | – | –
18 | Cc1cccc(-n2ncc(C(=O)N3CCc4ccccc4C3)c2C2CCN(C(=O)OC(C)(C)C)CC2)c1 | -23% | – | –
19 | Cc1cccc(CC(=O)N2CCC(c3noc(COCC4CC4)n3)CC2)c1 | -11.1% | – | –
20 | Cc1cc(C)cc(-n2ccnc2SCC(=O)Nc2nc3ccccc3s2)c1 | 9.7% | – | –
21 | Cc1ccc2oc(C(=O)N(C)CCc3ccccc3)c(C)c2c1 | – | – | inactive
22 | CN1C(=O)[C@H]2CN(Cc3ccccc3Cl)C[C@H]2C1=O | -8.61% | – | –
23 | Cc1ccc(C2CC(=O)Nc3c2c(C2CC2)nn3C)c(C)c1F (centres undefined) | -20.9% | – | –
24 | CCCNC(=O)N1CC(Oc2ccc(-c3nc(C)no3)cc2)C1 | 40.8% [at 5.79 µM] | – | –
25 | CCn1c(CN2CCC(C)CC2)nc2cc(NC(=O)c3ccccc3[N+](=O)[O-])ccc21 | – | 11.2 µM (active) | –
26 | Cn1cc(CN2CCCN(C(=O)c3ccco3)CC2)c(-c2ccc(C3CCCCC3)cc2)n1 | – | 8.91 µM (active) | –
27 | O=C(NC1CCCC1)N1CCC(c2noc(-c3ccccc3)n2)C1 (centres undefined) | 13.8% [at 5.79 µM] | – | –
28 | Cc1ccc(NC(=O)C(=O)NCC(c2cccnc2)N2CCOCC2)cc1 (centres undefined) | 6.96% | – | –
29 | CCc1noc(C)c1C(=O)N1CC[C@@H](NC(=O)c2ccccn2)[C@H](O)C1 | 4.75% | – | –
